Here are results for 13 compounds from PubChem BioAssay (NCATS).

Values joined by “and” are separate entries in the source; they are usually repeats but may differ in a detail not shown here. Equal entries are not always repeated. A number with no mark means an inactive call. Results filed as inconclusive are left out. Active and inactive are the calls of the source. Unless noted, the call rests on the fitted dose curve; in most records, active means well fitted curve in the direction sought with a large enough effect; inconclusive means small, poorly fitted or top-dose-only effect, or another doubt; inactive means no such curve, though single readings can be large; an effect the other way counts as inactive or inconclusive.

Test [1] addresses Mitogen-activated protein kinase 10 (Mus musculus) (UniProt Q61831). Put plainly: JNK3 AlphaScreen Assay (AID 530; active means well fitted curve in either direction with a large enough effect, not every such curve was filed as active;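 further: kinase came from lysate of stimulated human HepG2 cells; signal reports phosphorylation of biotinylated GST-cJun 1-79 at Ser73 with 10 µM ATP; on the % scale 0 is the no-effect control and ±100 the full control effect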). In a few lines:
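JNK3 came from HepG2 lysates pre-activated with IL-1beta and TNF-alpha and phosphorylated biotinylated GST-cJun (1-79) at 10 uM ATP, pH 7.6, room temperature. Compounds were titrated. AlphaScreen signal used anti-phospho-cJun (Ser73) antibody.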
(In general: Alpha assays give light when donor and acceptor beads are brought close together.)

Test [2] can be described thus: Cell Viability - N2a (AID 540).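 Further: cells exposed to compound for 40 h at 37 °C; plate controls were DMSO alone for no effect and tamoxifen control for full effect; nearly all actives have a fitted effect of over 45% in size.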 To be noted: N2a mouse neuroblastoma cell viability; at 92.2 µM (top of the series). An outline of the steps:
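First, 1500 N2a cells per well incubate 5 hr at 37 °C; next, compounds are added and incubated 40 hr at 37 °C; finally CellTiter-Glo is added and luminescence read after 20 min, with AC50 derived by Hill modeling.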

The nature of test [3]: Cell Viability - HUV-EC-C (AID 542).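 Further: cells exposed to compound for 40 hours; nearly all actives have a fitted effect of over 35% in size.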 Further: potency means the concentration at half of the fitted maximal effect. On activity change, negative = cytotoxicity: on the % scale 0 is the no-effect control and ±100 the full control effect. An outline of the steps:
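Decrease in cellular ATP, quantified by luciferase luminescence, reflects toxicity in normal human vascular endothelial HUV-EC-C cells given compound for 40 hr in complete culture medium. Values are AC50s from concentration-response curves.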

The nature of test [4]: Cell Viability - H-4-II-E (AID 543).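 Further: cells exposed to compound for 40 hours; nearly all actives have a fitted effect of over 35% in size.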 Further: potency means the concentration at half of the fitted maximal effect. An outline of the steps: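 Here, cytotoxicity is measured in the rat hepatoma line H-4-II-E as loss of intracellular ATP after 40 hr compound treatment, detected by luciferase luminescence.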
Test [5] is described as follows: Cell Viability - SH-SY5Y (AID 544).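 Further: cells exposed to compound for 40 hours; nearly all actives have a fitted effect of over 55% in size.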 Further: potency means the concentration at half of the fitted maximal effect. In a few lines: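 Cytotoxicity is scored as a concentration-dependent fall in intracellular ATP in human SH-SY5Y cells treated 40 hr in complete culture medium. Potency is expressed as AC50 from a Hill equation fit.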
Test [6] can be described thus: Cell Viability - Renal Proximal Tubule (AID 545).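 Further: cells exposed to compound for 40 hours; 0% = DMSO only and -100% = 100 µM tamoxifen; nearly all actives have a fitted effect of over 40% in size.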 To be noted: renal proximal tubule cells viability, primary cells of rat origin; at 91.7 µM (top of the series). In a few lines: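 Primary rat renal proximal tubule cells (1000/well) were treated with compounds for 40 hr at 37 °C in complete medium. Intracellular ATP was measured by CellTiter-Glo luminescence, and AC50 values came from Hill-equation fits of concentration-response data.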

Test [7] in a line: Cell Viability - Mesenchymal (AID 546).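 Further: cells exposed to compound for 40 hours before reading; 0% = DMSO only and -100% = 100 µM tamoxifen.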 In a few lines: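 Normal human renal glomerulus-derived kidney mesenchymal cells, 1000 per well in complete medium, were treated with compounds for 40 hr at 37 °C. Viability was read as intracellular ATP by CellTiter-Glo luminescence; AC50 values came from Hill-equation fits of qHTS concentration-response data.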
Test [8] is described as follows: Cellular Toxicity (caspase-3) HepG2 (AID 654).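 Further: cells exposed to compound for 16 hours before reading; 0% = DMSO alone and 100% = caspase signal from 100 µM tamoxifen.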 In a few lines:
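qHTS, HepG2, 1500 cells/well, complete medium; cpd 16 h 37 °C; Caspase-Glo 3/7, 20 min RT; lum. Norm: DMSO vs 100 uM tamoxifen; AC50 Hill fit.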

The nature of test [9]: Cellular Toxicity (caspase-3) Jurkat (AID 655).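 Further: cells exposed to compound for 16 h at 37 °C before reading.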 Further: potency means the concentration at half of the fitted maximal effect. In a few lines: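 Jurkat cells (5000/well) in complete medium were treated with compounds for 16 hr at 37 °C, then Caspase-Glo 3/7 luminescence was read after 20 min at room temperature. Data normalized to DMSO (basal) and 100 uM tamoxifen (100%); AC50 from Hill fit.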
Test [10] is described as follows: Cellular Toxicity (caspase-3) HUV-EC-C (AID 656).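 Further: 0% = DMSO basal and 100% = 100 µM tamoxifen.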 An outline of the steps: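 HUV-EC-C endothelial cells, 1000/well, were pre-incubated 5 hr at 37°C, then exposed to compounds for 16 hr at 37°C. Caspase-Glo 3/7 luminescence was read after 20 min at room temperature. AC50 came from Hill fits, normalized to DMSO and 100 uM tamoxifen.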
Test [11] in a line: Cellular Toxicity (caspase-3) SHSY5Y (AID 657). Further: potency means the concentration at half of the fitted maximal effect. In a few lines: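 SH-SY5Y human neuroblastoma cells (1500/well) were treated with compounds for 16 h at 37 °C, then Caspase-Glo 3/7 luminescence was read after 1 h at room temperature. Data normalized to DMSO and 10 uM staurosporine; AC50 from Hill fits.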
A short description of test [12]: Cellular Toxicity (caspase-3) BJ (AID 658). Further: potency means the concentration at half of the fitted maximal effect.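 On caspase-3 activation: 0% = DMSO basal and 100% = 10 µM staurosporine.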 To be noted: Potency: caspase-3 activation. In a few lines:
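Luminescent aminoluciferin-substrate cleavage reports caspase 3/7 activity in normal human BJ fibroblasts after 16 hr compound exposure at 37 °C. Normalized to DMSO (basal) and 10 uM staurosporine (100%); AC50 from Hill fit of concentration-response.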

A short description of test [13]: Cellular Toxicity (caspase-3) MRC-5 (AID 659).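 Further: 0% = DMSO basal and 100% = 10 µM staurosporine.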 An outline of the steps: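 Luminescence from caspase-cleaved aminoluciferin substrate (Caspase-Glo 3/7, 1 hr RT) reports caspase 3/7 activity in MRC-5 lung fibroblasts after 16 hr compound exposure. Normalized to DMSO basal and 10 uM staurosporine as 100%; AC50 from Hill fits.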
The nature of test [14]: Cellular Toxicity (caspase-3) Mesangial (AID 660).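 Further: combined caspase 3 and 7 activity read by Caspase-Glo luminescence; cells exposed to compound for 16 h before the caspase read.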 In a few lines:
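Concentration-response qHTS: compound-induced rise in caspase 3/7 luminescence in human mesangial cells after 16 h, normalized to DMSO and 100 uM tamoxifen controls.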

Test [15] in a line: Cellular Toxicity (caspase-3) SK-N-SH (AID 661).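 Further: 0% = DMSO basal and 100% = 10 µM staurosporine.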 To be noted: SK-N-SH caspase-3 activation, qHTS; caspase-3 activation: at 91.7 µM (top of the series), DMSO as zero, staurosporine as full. In a few lines: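 Caspase 3/7 activation is measured as a luminescence increase from aminoluciferin released by substrate cleavage in SK-N-SH cells after 16 hr compound treatment; values are AC50 from concentration-response curves.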

The nature of test [16]: Cellular Toxicity (caspase-3) H-4-II-E (AID 663).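 Further: cells exposed to compound for 16 hr before readout; 0% = DMSO basal and 100% = 100 µM tamoxifen.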 An outline of the steps:
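Luminescence from caspase-cleaved aminoluciferin substrate, read 20 min after reagent addition, reports caspase 3/7 activation in rat H-4-II-E cells after 16 hr compound exposure. Normalized to DMSO (basal) and 100 uM tamoxifen (100%); AC50 from Hill fits.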

A short description of test [17]: Cell Viability - NIH 3T3 (AID 541).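 Further: cells exposed to compound for 40 hours; plate controls were DMSO alone for no effect and tamoxifen positive control for full effect; nearly all actives have a fitted effect of over 25% in size.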 To be noted: NIH 3T3 cell viability, qHTS; activity change, negative = cytotoxicity: at 92.2 µM (top of the series). An outline of the steps: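 AC50 values reflect concentration-dependent loss of intracellular ATP in NIH 3T3 cells after 40 hr treatment in complete culture medium, quantified by luciferase-based luminescence.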
(In general: qHTS replaces the single test concentration by a dilution series.)

Test [18] has as its target 3',5'-cyclic-AMP phosphodiesterase 4B (Homo sapiens) (UniProt Q07343). Put plainly: qHTS Assay for Inhibitors of PDE-IV (AID 607; active means well fitted activation curve with a large enough effect in the main read-out, with a control signal flat, not every such curve was filed as active; further: % of control where 0% means no effect). In a few lines:
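HEK293 ACTOne cells with CNG channel (1000/well), endogenous PDE4; membrane potential dye, compounds up to 22.9 uM final. Fluorescence Ex 535/Em 590; RO 20-1724 (100 uM final) as reference.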

Sequence of 3',5'-cyclic-AMP phosphodiesterase 4B (Homo sapiens) (Q07343 whole entry, looked up): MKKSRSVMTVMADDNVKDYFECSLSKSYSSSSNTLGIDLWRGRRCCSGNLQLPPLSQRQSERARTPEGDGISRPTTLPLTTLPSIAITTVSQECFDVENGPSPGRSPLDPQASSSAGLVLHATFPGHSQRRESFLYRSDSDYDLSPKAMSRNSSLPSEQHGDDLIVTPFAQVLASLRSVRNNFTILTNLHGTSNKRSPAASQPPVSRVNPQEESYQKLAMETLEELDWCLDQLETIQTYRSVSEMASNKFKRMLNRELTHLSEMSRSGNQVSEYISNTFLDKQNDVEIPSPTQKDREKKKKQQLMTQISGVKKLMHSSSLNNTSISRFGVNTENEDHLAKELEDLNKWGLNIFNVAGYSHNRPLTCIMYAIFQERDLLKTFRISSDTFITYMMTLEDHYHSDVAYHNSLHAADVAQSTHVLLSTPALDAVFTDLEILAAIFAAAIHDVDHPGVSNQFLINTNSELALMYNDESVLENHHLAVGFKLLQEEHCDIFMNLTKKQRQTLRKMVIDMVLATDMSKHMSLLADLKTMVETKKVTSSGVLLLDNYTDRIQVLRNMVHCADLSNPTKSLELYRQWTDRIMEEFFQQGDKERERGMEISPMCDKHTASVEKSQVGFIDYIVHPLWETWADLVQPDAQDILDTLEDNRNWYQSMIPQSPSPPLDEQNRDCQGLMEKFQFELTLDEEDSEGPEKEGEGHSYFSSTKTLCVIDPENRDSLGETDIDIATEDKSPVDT

As for `CC(C)O`, the compound was called inactive in [1], in [7], in test [8], in test [10], in test [13] and in [14]. The compound was classed as inactive in [16]. Also, the activity change, negative = cytotoxicity was -11.4% in test [2] and 5.6% in test [6]. Further, the Potency entry in test [3], in test [4], in test [5], in [9], in test [11] and in test [12] was “inactive” throughout. Besides, the Potency result in test [15] is “inactive”.
Turning to `OCC(O)CO`, the compound was called inactive in test [1], in test [7], in [8], in test [10], in test [13] and in test [14]. For the same compound, in test [16], the result was inactive. Moreover, the activity change, negative = cytotoxicity was -3.4% and 8.03% in [2]; -10.7% and -2.8% in [17]; -12.3% and -5.8% in test [6]. The Potency entry in [3], in test [4], in [5], in test [9], in test [11] and in test [12] was “inactive” throughout. In test [15], the Potency result was “inactive”.
For the compound `Cc1ncc(C[n+]2csc(CCO)c2C)c(N)n1`, the compound was called inactive in test [1] and in test [18].
Consider `Cc1ncc[nH]1`, for which the result in [1], in test [7], in test [8], in test [10], in test [13] and in [14] was inactive. For the same compound, the call in test [16] was inactive. The activity change, negative = cytotoxicity in test [2] is -1.34%; in [17], -6.23%; in test [6] it was -3.28%. Also, the Potency result in test [3], in [4], in [5], in [9], in test [11] and in test [12] was “inactive” in each case. Besides, the Potency result in test [15] is “inactive”.
With `C=C1C(CCl)(CCl)C2(Cl)C(Cl)C(Cl)C1(Cl)C2(Cl)Cl` (stereo not given), the activity change, negative = cytotoxicity was -112% (active) in test [2], -80.2% (active) in test [17] and -88.3% (active) in [6]. For the same compound, the Potency was 50.1 µM (active) in test [4], 31.6 µM (active) in [5], 39.8 µM (active) in test [11] and 63.1 µM (active) in [12]. The result in test [8] was inactive. Moreover, in test [15], the caspase-3 activation is 90.5% (active).
On to `C[C@H]1O[C@@H](O[C@H]2[C@@H](O)C[C@H](O[C@H]3[C@@H](O)C[C@H](O[C@H]4CC[C@@]5(C)[C@H](CC[C@@H]6[C@@H]5C[C@@H](O)[C@]5(C)[C@@H](C7=CC(=O)OC7)CC[C@]65O)C4)O[C@@H]3C)O[C@@H]2C)C[C@H](O)[C@@H]1O`, for which the result in test [1], in test [7], in [8], in test [10], in test [13] and in [14] was inactive. In addition, in [16], the result was inactive. The activity change, negative = cytotoxicity in [17] is -91% (active); in [6], -10.1%. The Potency in test [3] is 20 nM (active); in test [5], 0.0126 µM (active); in test [9] it was 12.6 nM (active). The Potency entry in test [4], in [11], in test [12] and in test [15] was “inactive” each time.
As to `Nc1nccs1`, the call in test [1], in [7], in [8], in test [10], in test [13] and in test [14] was inactive. In [16], the call was inactive. The activity change, negative = cytotoxicity was 4.71% in [2], -0.295% in test [17] and 6.3% in [6]. Further, the Potency entry in test [3], in test [4], in [5], in test [9], in test [11] and in test [12] was “inactive” in each case. Further, the Potency result in test [15] is “inactive”.
Regarding `CCSc1ccc2c(c1)N(CCCN1CCN(C)CC1)c1ccccc1S2`, the compound was called inactive in test [1] and in [18].
Consider `OB(O)O`, for which the result in test [1], in test [7], in test [8], in test [10], in test [13] and in test [14] was inactive. The result in test [16] was inactive. The activity change, negative = cytotoxicity was -10.8% in [2], -22.1% in test [17] and -6.9% in test [6]. The Potency result in test [3], in test [4], in [5], in [9], in test [11] and in test [12] was “inactive” throughout. Besides, the Potency result in test [15] was “inactive”.
`CC/C=C\C/C=C\C/C=C\CCCCCCCC(=O)O`: the call in test [1], in test [7], in test [8], in [10], in [13] and in [14] was inactive. Further, in test [16], the compound was classed as inactive. For the same compound, the activity change, negative = cytotoxicity is -20.9% in test [2], -137% (active) in [17] and -15.2% in test [6]. Moreover, the Potency result in test [3], in test [4], in test [9], in test [11], in test [12] and in test [15] was “inactive” each time.
`CC[C@H]1OC(=O)[C@H](C)[C@@H](O[C@H]2C[C@@](C)(OC)[C@@H](O)[C@H](C)O2)[C@H](C)[C@@H](O[C@@H]2O[C@H](C)C[C@H](N(C)C)[C@H]2O)[C@](C)(O)C[C@@H](C)CN(C)[C@H](C)[C@@H](O)[C@]1(C)O`: the result in [1], in test [7], in [8], in test [10], in test [13] and in test [14] was inactive. Moreover, the compound was called inactive in test [16]. For the same compound, the activity change, negative = cytotoxicity in [2] is -23.6%; in test [17], -19.1%; in test [6] it was -18.1%. In addition, the Potency result in test [4], in test [9], in test [11] and in test [12] was “inactive” throughout.
`CNC(=O)c1c(I)c(C(=O)NCC(=O)Nc2c(I)c(C(=O)O)c(I)c(C(=O)NCCO)c2I)c(I)c(N(C)C(C)=O)c1I`: the result in [1] and in [18] was inactive.
Turning to `CC(C)(C)CC(C)(C)c1ccc(OCCO)cc1`, the outcome in test [1], in [7], in test [8], in test [10], in test [13] and in [14] was inactive. Moreover, in test [16], the result was inactive. Moreover, the figures for the activity change, negative = cytotoxicity in test [17] and in [6] were -28.8% and -16.5%, respectively. Also, the Potency entry in [3], in test [5], in [9], in [11], in [12] and in test [15] was “inactive” throughout.
